Screening results from PubChem.
This is a sample that favours compounds with a hit; in the whole collection about 6.2% have one here.
KB-3-1 tox: kills parental KB-3-1 adenocarcinoma cells; Potency, µM (series often up to 46.1 µM), most hits filed as cytotoxic; actives 1.4% (n = 400,000); KB-3-1 viability, CellTiter-Glo ATP luminescence, 72 h; further: on the % scale 0 is the no-effect control and ±100 the full control effect; nearly all actives have a fitted effect of over 60% in size
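Cells are dispensed, compounds pinned in, plates held at 37 °C for 72 h, then CellTiter-Glo is added and luminescence read after 10 minutes. Cell line: parental KB-3-1 in phenol-red-free DMEM, 10% FBS.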
KB-V1 cytotox: kills drug-selected multidrug resistant KB-V1 cells; Potency, µM (series often up to 46.1 µM), most hits filed as cytotoxic; actives 3.4% (n = 400,000); KB-V1 MDR cells viability, CellTiter-Glo, 72 h; further: on the % scale 0 is the no-effect control and ±100 the full control effect; nearly all actives have a fitted effect of over 60% in size
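Cells of the MDR subline KB-V1 are plated, dosed with compound at multiple concentrations, and incubated 72 h at 37 degrees C; CellTiter-Glo is then added and luminescence read after 10 min.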
HT1080NT lethal: kills 2HG-producing HT-1080-NT fibrosarcoma cells; HT-1080-NT fibrosarcoma viability, CellTiter-Glo ATP luminescence, 48 h; Potency, µM (titrated, usually from 46.1 µM), without a hit: at the top dose activity, negative = less viability, most hits filed as cytotoxic; actives 1.6% (n = 360,000); AID 686970;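 further: NT is the 2HG producing partner of a matched IDH1 knockdown line; 0% = DMSO-treated cells and -100% = media-only wells without cells; nearly all actives have a fitted effect of over 55% in size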
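Luminescent CellTiter-Glo readout after 48 hours of compound exposure at 37 degrees C defined viability of HT-1080-NT cells. Activity was normalized to DMSO wells and cell-free media wells; concentration-response curves were fitted and assigned curve classes.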
HT1080 IDH1KD tx: HT-1080 IDH1 knockdown cell toxicity (counter line); HT-1080 IDH1 knockdown viability, ATP luminescence, 48 h; Potency, µM (highest dose often 46.1 µM), for the others: at the highest dose activity, negative = toxicity, hits mostly cytotoxic; actives 2% (n = 360,000);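 further: 0% = DMSO wells and -100% = cell-free medium wells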
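In this qHTS, HT-1080 cells depleted of IDH1 are exposed for 48 h at 37 °C to compound titrations. Toxicity is scored from CellTiter-Glo luminescence, with DMSO as full viability and medium alone as none.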
S2 tox: viability counter-screen for ATXN expression inhibitors. actives 0.49% (n = 400,000). S2 cells (HEK-293 line with an ATXN2-luciferase reporter) viability, CellTiter-Fluor protease fluorescence, 24 h. Potency, µM (doses to about 56.7 µM), usual class: cytotoxic; further: nearly all actives have a fitted effect of over 40% in size
ATXN2 expr inh: inhibitors of ATXN2 expression; HEK-293 ATXN2-luciferase reporter, luminescence, 24 h; Potency, µM (series often up to 57 µM), inactives show at the highest dose activity change, negative = inhibition, most hits filed as inhibitors; actives 0.72% (n = 360,000); AID 1745845; further: on the % scale 0 is the no-effect control and ±100 the full control effect; nearly all actives have a fitted effect of over 55% in size
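qHTS (up to 57 uM final) was run with 24 h compound exposure of reporter cells at 37 °C. Each well was multiplexed: SteadyGlo luminescence measured ATXN2-luciferase expression after a fluorogenic Gly-Phe-AFC viability readout (25 uM final).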
* = called active by the depositor; i = inactive; ? = inconclusive; · = no result shown; ! = not confirmed by another sample; [ ] = dose if it differs, or a comment. The call rests on the fitted dose curve; in most records, active means well fitted curve in the direction sought with a large enough effect; inconclusive means small, poorly fitted or top-dose-only effect, or another doubt; inactive means no such curve, though single readings can be large; an effect the other way counts as inactive or inconclusive. Potency means the concentration at half of the fitted maximal effect.

SMILES | KB-3-1 tox | KB-V1 cytotox | HT1080NT lethal | HT1080 IDH1KD tx | S2 tox | ATXN2 expr inh
CCOC(=O)C(C(C)=O)c1c(Br)c(O)c(O)c2c(C(=O)c3ccc(C)cc3)coc12 (centres undefined) | i | 21µM* | 8.9µM* | 8.9µM* | ? | 14µM*
O=Cc1ccc(O)cc1 | i | i | · | · | · | ·
COc1ccc(CC(N)c2csc(NC(=O)c3ccc(OC)cc3)n2)cc1 (centres undefined) | i | i | ? | -22% | i | -37%
COC(=O)C1=C(C)NC(C)=C(C(=O)OCCN(C)Cc2ccccc2)C1c1cccc([N+](=O)[O-])c1 (centres undefined) | i | 18µM* | -28% | ? | 22µM* | ?
c1ccc2c(c1)C1=NCCN1c1ccccc1-2 | ? | 12µM* | ? | 16µM* | i | ·
COc1ccc(OC)c(NS(=O)(=O)c2ccc(N3CCCCS3(=O)=O)cc2)c1 | ? | i | · | · | ? | -21%
CCCNC1=C(N(C(C)=O)c2cccc(F)c2)C(=O)c2ccccc2C1=O | 1.3µM* | ? | 8.2µM* | 4.6µM* | · | 28µM*
CSc1nsc(SC)c1NC(=O)Nc1ccccn1 | i | 15µM* | -25% | ? | i | -6%
COc1ccccc1N1CCN(Cc2cccc(OC)c2OC)CC1 | i | i | -5% | -9% | · | ·
O=C(c1ccccc1)c1cc([N+](=O)[O-])ccc1N1CCCC1 | ? | i | -7% | -19% | i | -35%
N#CC(c1cccc(Cl)c1)c1ccc2c(C(F)(F)F)cc(C(F)(F)F)nc2n1 (centres undefined) | ? | 0.92µM* | 9.2µM* | ? | 5.6µM* | 2.5µM*
O=C(C1CCOC1)N1CCOc2ccc(CN3CCC(Oc4cccnc4)CC3)cc2C1 (centres undefined) | · | · | · | · | i | ·
Cc1ccc(NS(=O)(=O)c2cc(-c3n[nH]c(=O)c4ccccc34)ccc2C)cc1 | 12µM* | 21µM* | 18µM* | 15µM* | ? | -9%
CC(=NNC(=S)N1CCC1)c1ccccn1 | ? | ? | -24% | ? | ? | 0.034µM*!
O=C(NCc1cccs1)c1ccc(Cn2c(SCc3ccccc3)nc3cccnc32)cc1 | i | i | · | · | ? | -19%
CCOC(=O)C1=C(CS(=O)(=O)c2c(C)cc(C)cc2C)NC(=O)NC1c1cccc(OC)c1 (centres undefined) | i | i | · | · | i | -9%
O=c1cnnc(N/N=C/c2ccccn2)[nH]1 | ? | i | ? | 1.3µM* | ? | 1.8µM*
S=c1sc2c(Cl)ncnc2n1-c1ccccc1 | ? | ? | 21µM* | ? | ? | ·
CCOC(=O)c1cc(NC(=O)C2C3C=CC(O3)C2C(=O)O)cc(C(=O)OCC)c1 (centres undefined) | i | i | 14% | 13% | i | 6%
C(=C\c1ccnc2ccccc12)/c1ccc2ccccc2n1 | i | ? | · | · | · | ·
C=CCN=C1CC(C)(C)CC(=O)/C1=C(\O)c1ccccc1 | i | i | -20% | 2% | i | -7%
COc1ccc(Cl)cc1NC(=O)CN(C)CC(=O)Nc1ccccc1N1CCOCC1 | i | ? | 1.5µM* | 1.2µM* | ? | -7%[11.3 µM]
CN(C)c1c(Cl)cc(/C=C2\C=Cc3ccccc32)cc1Cl | i | i | · | · | · | ·
O=C(CSc1nc(-c2ccccc2)c(-c2ccccc2)[nH]1)NCc1ccco1 | ? | 10µM* | ? | ? | i | -25%
CCC(CC)c1nn2c(=O)cc(COc3ccc(NC(=O)c4ccccc4Cl)cc3)nc2s1 | i | ? | · | · | i | 11%
Nc1nc(Nc2ccccc2F)sc1C(=O)c1ccccc1 | 10µM* | i | -10% | -27% | ? | -9%
CC(=O)C(C)Oc1ccc2c3c(c(=O)oc2c1)CCCC3 (centres undefined) | i | i | 13% | 14% | i | -6%
